In PubChem BioAssay (EPA / NIEHS):
Activity calls are given as the source filed them. The calls were made as follows: active = hit-call score of the fitted dose curve at least 0.9, where 1 is the maximum; inactive = score below 0.9.

Key:
[1] = ATG_M_61_CIS: Attagene CIS-FACTORIAL HepG2 Assay for M61 Transcription Factor (Internal Marker) (AID 2282937); conditions: HepG2 Attagene CIS-FACTORIAL M61 internal marker reporter; actives raise or lower the signal
In short: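 Human liver HepG2, transient MRTU transfection (cis promoter elements), 24 h compound. Total RNA → oligo(dT) RT → PCR → FAM label → HpaI → CE. Internal background marker; bidirectional fitting, DMSO = baseline.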

[2] = ATG_EGR_CIS: Attagene CIS-FACTORIAL HepG2 Assay for human Early Growth Response 1 (EGR1) (AID 2282938); conditions: HepG2 Attagene CIS-FACTORIAL EGR reporter mRNA; actives raise or lower the signal
In short: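 Transient transfection of human HepG2 with multiple cis-regulated reporter units, chemical exposure 24 h, total RNA isolated. Reverse transcription, PCR, fluorescent labelling and capillary electrophoresis quantify reporter transcripts; activity fitted bidirectionally against DMSO.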

[3] = ATG_M_19_CIS: Attagene CIS-FACTORIAL HepG2 Assay for M19 Transcription Factor (Internal Marker) (AID 2282939); conditions: HepG2 Attagene CIS-FACTORIAL M19 internal marker reporter; actives raise or lower the signal
In short: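 Chemical-treated HepG2 (24 h) with MRTU constructs; reporter transcripts detected by fluorescent RT-PCR fragment analysis on capillary electrophoresis. Internal background marker, DMSO as baseline.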

[4] = ATG_Ets_CIS: Attagene CIS-FACTORIAL HepG2 Assay for human Erythroblast Transformation Specific (ETS) (AID 2282941); conditions: HepG2 ETS cis-reporter transcription, actives raise or lower the signal
In short: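 HepG2 cells transiently transfected with cis-promoter reporter transcription units were dosed for 24 h; reporter mRNA was measured by RT-PCR, 6-FAM primer extension, HpaI digestion and capillary electrophoresis, with bidirectional fitting against DMSO baseline.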

[5] = target: Hepatocyte nuclear factor 3-beta (Homo sapiens) (UniProt Q9Y261); assay: ATG_FoxA2_CIS: Attagene CIS-FACTORIAL HepG2 Assay for human Forkhead box A2 (FOXA2) (AID 2282942); conditions: HepG2 cis-reporter transcription factor activity, 24 h; actives raise or lower the signal
Hepatocyte nuclear factor 3-beta (Homo sapiens), sequence (Q9Y261 whole entry, looked up): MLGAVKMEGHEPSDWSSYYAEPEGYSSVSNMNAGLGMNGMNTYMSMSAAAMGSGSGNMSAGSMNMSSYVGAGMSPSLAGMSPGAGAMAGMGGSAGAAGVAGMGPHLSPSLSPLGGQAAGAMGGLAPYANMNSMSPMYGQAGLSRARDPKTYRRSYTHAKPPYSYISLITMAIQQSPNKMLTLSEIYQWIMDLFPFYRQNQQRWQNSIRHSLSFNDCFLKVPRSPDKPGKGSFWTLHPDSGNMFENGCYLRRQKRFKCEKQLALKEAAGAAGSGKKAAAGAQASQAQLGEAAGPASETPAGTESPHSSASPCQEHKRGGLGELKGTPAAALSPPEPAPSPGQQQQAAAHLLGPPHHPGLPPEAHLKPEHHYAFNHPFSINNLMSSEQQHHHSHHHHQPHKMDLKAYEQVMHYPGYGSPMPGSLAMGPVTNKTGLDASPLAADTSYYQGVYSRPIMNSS
In short: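 Transient MRTU transfection of HepG2 liver cells; 24 h treatment; total RNA → oligo(dT) RT → PCR → FAM primer extension → HpaI cut → CE. Bidirectional fit vs DMSO.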

[6] = ATG_FoxO_CIS: Attagene CIS-FACTORIAL HepG2 Assay for human Forkhead box O (FoxO) (AID 2282943); conditions: HepG2 Attagene cis-reporter, FoxO element, mRNA; actives raise or lower the signal
In short: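 Read-out: fluorescence of 6-FAM-labelled reporter cDNA fragments resolved by capillary electrophoresis. Transiently transfected HepG2 cells were dosed for 24 h; activity fitted in both directions relative to DMSO controls.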

[7] = ATG_GATA_CIS: Attagene CIS-FACTORIAL HepG2 Assay for human GATA Binding Protein (AID 2282944); conditions: HepG2 GATA cis-element reporter, Attagene multiplex mRNA; actives raise or lower the signal
In short: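 Transfected cis-reporter HepG2 cells were treated with chemicals for 24 hours. Total RNA was then converted to cDNA, amplified with reporter-specific primers and analysed by fluorescent capillary electrophoresis, using DMSO-treated wells as baseline.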

[8] = ATG_GLI_CIS: Attagene CIS-FACTORIAL HepG2 Assay for human Zinc Finger Protein GLI1 (AID 2282945); conditions: HepG2, Attagene cis-factorial reporter mRNA, GLI element; actives raise or lower the signal
In short: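 Transiently transfected HepG2 cells report endogenous transcription factor activity via cis-element-driven reporter units. After 24 h compound exposure, reporter mRNA was measured by RT-PCR with capillary electrophoresis; bidirectional fitting against DMSO baseline.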

[9] = ATG_GRE_CIS: Attagene CIS-FACTORIAL HepG2 Assay for human Glucocorticoid Response Elements (GRE) (AID 2282947); conditions: HepG2 GRE cis-reporter, Attagene multiplex mRNA; actives raise or lower the signal
In short: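 Endogenous transcription factor activity is read through cis-element reporter constructs transiently transfected into HepG2 cells. After 24 h treatment, labelled RT-PCR products are resolved by capillary electrophoresis; DMSO sets baseline for bidirectional curve fitting.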

[10] = ATG_M_32_CIS: Attagene CIS-FACTORIAL HepG2 Assay for M32 Transcription Factor (Internal Marker) (AID 2282949); conditions: HepG2 Attagene cis-factorial M32 reporter, mRNA; actives raise or lower the signal;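 also: background control marker of the multiplexed CIS panel rather than a real target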
In short: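 Internal background marker read-out: RT-PCR/capillary electrophoresis fluorescence of reporter transcripts from transiently transfected HepG2 cells after 24 h chemical exposure. Activity fitted bidirectionally relative to DMSO negative control.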

[11] = target: Hypoxia-inducible factor 1-alpha (Homo sapiens) (UniProt Q16665); assay: ATG_HIF1a_CIS: Attagene CIS-FACTORIAL HepG2 Assay for human Hypoxia Inducible Factor 1 (HIF1A) (AID 2282951); conditions: HepG2 Attagene cis-factorial HIF1a reporter transcription; actives raise or lower the signal
Hypoxia-inducible factor 1-alpha (Homo sapiens), sequence (Q16665 whole entry, looked up, the tested form may be a part): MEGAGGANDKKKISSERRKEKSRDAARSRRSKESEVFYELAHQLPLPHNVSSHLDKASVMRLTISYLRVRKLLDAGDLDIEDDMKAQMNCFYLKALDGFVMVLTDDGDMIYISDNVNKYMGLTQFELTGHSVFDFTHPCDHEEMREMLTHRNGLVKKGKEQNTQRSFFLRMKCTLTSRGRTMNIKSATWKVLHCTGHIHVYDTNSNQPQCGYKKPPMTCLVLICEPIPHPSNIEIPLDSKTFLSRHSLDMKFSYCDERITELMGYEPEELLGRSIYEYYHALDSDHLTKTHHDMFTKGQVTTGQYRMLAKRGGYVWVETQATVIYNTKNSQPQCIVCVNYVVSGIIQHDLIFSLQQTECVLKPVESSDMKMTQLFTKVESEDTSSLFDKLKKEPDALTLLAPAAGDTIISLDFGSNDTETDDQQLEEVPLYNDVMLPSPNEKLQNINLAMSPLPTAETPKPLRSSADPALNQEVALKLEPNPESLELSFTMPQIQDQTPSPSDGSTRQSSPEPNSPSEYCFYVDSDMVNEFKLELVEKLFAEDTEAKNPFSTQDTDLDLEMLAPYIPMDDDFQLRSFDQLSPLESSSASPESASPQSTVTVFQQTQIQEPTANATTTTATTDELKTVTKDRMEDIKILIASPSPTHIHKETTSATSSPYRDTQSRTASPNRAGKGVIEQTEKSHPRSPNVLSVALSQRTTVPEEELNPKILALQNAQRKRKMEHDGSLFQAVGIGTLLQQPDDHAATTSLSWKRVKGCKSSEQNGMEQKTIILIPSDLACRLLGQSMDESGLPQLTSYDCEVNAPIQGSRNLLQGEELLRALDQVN
In short: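 Transient MRTU transfection of human HepG2 liver cells, 24 h compound treatment, then total RNA isolation, oligo(dT) reverse transcription, PCR amplification, fluorescent labelling and capillary electrophoresis of reporter fragments. Gain or loss relative to DMSO.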

[12] = target: Hepatocyte nuclear factor 6 (Homo sapiens) (UniProt Q9UBC0); assay: ATG_HNF6_CIS: Attagene CIS-FACTORIAL HepG2 Assay for human Hepatocyte Nuclear Factor 6 (HNF6) (AID 2282952); conditions: HepG2 Attagene cis-factorial HNF6 reporter transcription; actives raise or lower the signal
Hepatocyte nuclear factor 6 (Homo sapiens), sequence (Q9UBC0 whole entry, looked up): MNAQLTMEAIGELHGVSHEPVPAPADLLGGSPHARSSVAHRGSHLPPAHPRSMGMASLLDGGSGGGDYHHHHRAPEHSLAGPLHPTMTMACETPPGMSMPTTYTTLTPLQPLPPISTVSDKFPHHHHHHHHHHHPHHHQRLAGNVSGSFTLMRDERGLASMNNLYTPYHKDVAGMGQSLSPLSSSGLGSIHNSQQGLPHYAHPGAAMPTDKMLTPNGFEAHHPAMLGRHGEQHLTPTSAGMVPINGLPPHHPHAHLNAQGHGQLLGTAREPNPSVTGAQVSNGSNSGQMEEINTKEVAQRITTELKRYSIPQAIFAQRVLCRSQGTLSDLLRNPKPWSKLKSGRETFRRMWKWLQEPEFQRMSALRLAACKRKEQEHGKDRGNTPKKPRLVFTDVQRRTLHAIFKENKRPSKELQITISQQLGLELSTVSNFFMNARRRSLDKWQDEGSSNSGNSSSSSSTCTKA
In short: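 Transiently transfected HepG2 cells expressing cis-regulated reporter transcription units were exposed to chemical for 24 h in a 24-well format. Reporter transcript abundance was determined by fluorescence capillary electrophoresis.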

[13] = target: Heat shock factor protein 1 (Homo sapiens) (UniProt Q00613); assay: ATG_HSE_CIS: Attagene CIS-FACTORIAL HepG2 Assay for human Heat Shock Transcription Factor 1 (HSE) (AID 2282953); conditions: HepG2 HSE cis-reporter, Attagene RNA transcription; actives raise or lower the signal
Heat shock factor protein 1 (Homo sapiens), sequence (Q00613 whole entry, looked up): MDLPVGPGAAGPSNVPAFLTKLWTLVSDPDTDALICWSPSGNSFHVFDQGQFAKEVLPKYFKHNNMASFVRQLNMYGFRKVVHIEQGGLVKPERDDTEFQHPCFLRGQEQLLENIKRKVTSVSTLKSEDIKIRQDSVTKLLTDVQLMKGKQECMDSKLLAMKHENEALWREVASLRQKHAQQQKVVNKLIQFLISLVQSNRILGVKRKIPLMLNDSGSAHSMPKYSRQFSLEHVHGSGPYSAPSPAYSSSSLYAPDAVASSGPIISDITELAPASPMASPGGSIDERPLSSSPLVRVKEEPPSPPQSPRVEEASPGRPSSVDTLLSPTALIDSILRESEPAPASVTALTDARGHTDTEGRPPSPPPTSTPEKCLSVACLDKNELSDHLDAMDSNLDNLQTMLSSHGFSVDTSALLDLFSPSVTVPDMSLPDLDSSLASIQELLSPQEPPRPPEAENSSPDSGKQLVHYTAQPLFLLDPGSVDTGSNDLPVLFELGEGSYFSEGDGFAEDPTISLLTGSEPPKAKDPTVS
In short: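 Liver-derived HepG2 cells carry transiently introduced multiple reporter units governed by cis promoters. Reporter RNA measured 24 h post-dose through reverse transcription, PCR amplification, fluorescent labelling and capillary electrophoresis, normalised to DMSO.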

[14] = ATG_MRE_CIS: Attagene CIS-FACTORIAL HepG2 Assay for human Metal Responsive Element (MRE) (AID 2282954); conditions: HepG2 MRE cis-reporter transcription, Attagene multiplex; actives raise or lower the signal
In short: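 Fluorescent reporter fragments separated by capillary electrophoresis give mRNA induction for the MRE unit after 24 h treatment of transfected HepG2 cells. Endogenous transcription-factor activity is read; DMSO serves as negative control and baseline.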

[15] = ATG_PBREM_CIS: Attagene CIS-FACTORIAL HepG2 Assay for human Phenobarbital-responsive Enhancer Module (PBREM) (AID 2282955); conditions: HepG2 PBREM cis-reporter, Attagene multiplexed transcription; actives raise or lower the signal
In short: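 Endogenous transcription factors in human liver HepG2 cells drive a PBREM cis-element reporter, whose transcript level after 24 h treatment is quantified by RT-PCR with capillary electrophoresis; activity fitted in both directions against DMSO.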

[16] = target: Bile acid receptor (Homo sapiens) (UniProt Q96RI1); assay: ATG_IR1_CIS: Attagene CIS-FACTORIAL HepG2 Assay for human Nuclear Receptor Subfamily 1 Group H Member 4 (NR1H4), IR1 submotif (AID 2282946); conditions: IR1 reporter transcription, actives raise or lower the signal
Bile acid receptor (Homo sapiens), sequence (Q96RI1 whole entry, looked up): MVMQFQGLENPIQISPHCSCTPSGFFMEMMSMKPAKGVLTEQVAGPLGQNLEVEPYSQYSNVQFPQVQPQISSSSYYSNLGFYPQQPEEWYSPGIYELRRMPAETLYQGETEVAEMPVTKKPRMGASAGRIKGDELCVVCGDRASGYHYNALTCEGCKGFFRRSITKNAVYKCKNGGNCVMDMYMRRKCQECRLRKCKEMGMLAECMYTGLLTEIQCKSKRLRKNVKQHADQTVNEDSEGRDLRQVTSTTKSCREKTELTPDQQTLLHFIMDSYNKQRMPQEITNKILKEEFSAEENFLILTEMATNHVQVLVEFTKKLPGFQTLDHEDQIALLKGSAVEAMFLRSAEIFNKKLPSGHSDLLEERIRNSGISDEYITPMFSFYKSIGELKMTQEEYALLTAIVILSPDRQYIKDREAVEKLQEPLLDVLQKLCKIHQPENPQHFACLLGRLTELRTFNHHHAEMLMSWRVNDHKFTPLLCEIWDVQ
In short: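 HepG2 cells transiently transfected with multiple cis-promoter-driven reporter units to measure endogenous transcription factor activity; 24 h exposure. Reporter mRNA read by RT-PCR, FAM labelling, HpaI digestion and capillary electrophoresis. Bidirectional fit versus DMSO.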

[17] = ATG_ISRE_CIS: Attagene CIS-FACTORIAL HepG2 Assay for human Interferon Regulatory Factor 1 (IRF1) binding to an Interferon-Stimulated Response Element (ISRE) (AID 2282948); conditions: HepG2 ISRE cis-reporter (Attagene), mRNA transcription readout; actives raise or lower the signal
In short: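 HepG2 cells transiently transfected with multiplexed cis-promoter reporter units; after 24 h compound exposure, reporter mRNA quantified by RT-PCR, FAM labelling, HpaI digestion and capillary electrophoresis. Bidirectional fit versus DMSO baseline.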

[18] = ATG_M_06_CIS: Attagene CIS-FACTORIAL HepG2 Assay for M06 Transcription Factor (Internal Marker) (AID 2282950); conditions: HepG2 Attagene CIS-FACTORIAL M06 internal marker reporter; actives raise or lower the signal
In short: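 Cells (HepG2, transiently carrying cis-driven reporter units) receive chemical for 24 h before RNA isolation. Reporter cDNA is PCR-amplified, FAM-labelled by primer extension, HpaI-digested and sized on a capillary analyser.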

Measured: AC50

C#CC(C)(O)CC(C)C (stereo not given)
inactive: [1] | [2] | [3] | [4] | [5] | [6] | [7] | [8] | [9] | [10] | [11] | [12] | [13] | [14] | [15]

CC1(C)C(=O)N(Cl)C(=O)N1Br
inactive: [1] | [2] | [4] | [5] | [6] | [8] | [16] | [9] | [17] | [10] | [18] | [11] | [13] | [14] | [15]

Nc1ccc2c(O)cc(S(=O)(=O)O)cc2c1
inactive: [1] | [2] | [4] | [5] | [7] | [8] | [9] | [17] | [10] | [18] | [11] | [12] | [13] | [14] | [15]

C=COCCOCCOC=C
inactive: [1] | [2] | [3] | [6] | [7] | [8] | [16] | [9] | [17] | [10] | [18] | [11] | [13] | [14] | [15]

CCCCCCCCCCCCS(=O)(=O)Cl
inactive: [1] | [2] | [3] | [4] | [5] | [6] | [8] | [16] | [9] | [17] | [10] | [11] | [12] | [14] | [15]

COc1ccc(N)c([N+](=O)[O-])c1
inactive: [1] | [2] | [3] | [4] | [5] | [6] | [7] | [8] | [16] | [9] | [17] | [10] | [18] | [11] | [12] | [13] | [14] | [15]

CCOC(=O)C(C#N)=C(c1ccccc1)c1ccccc1
active: [2] 20 µM | [16] 100 µM | [11] 19.8 µM | [13] 149 µM | [14] 86.9 µM | [15] 2.07 µM
inactive: [1] | [3] | [4] | [5] | [6] | [7] | [8] | [17] | [10] | [18] | [12]

CCCCOCC
inactive: [1] | [2] | [3] | [5] | [8] | [16] | [9] | [17] | [10] | [18] | [11] | [12] | [13] | [14] | [15]

C=C(C#N)C(=O)OCC
inactive: [1] | [2] | [3] | [4] | [6] | [7] | [8] | [9] | [10] | [18] | [11] | [14] | [15]
active: [17] 169 µM | [13] 144 µM
